Experimental data reported in PubChem BioAssay (NCI).
The panel holds about 79,000 compounds, 15% with a hit somewhere; the sample as a whole holds those more often. Rule as the data show it: active = growth inhibition above about 70%; inactive = the rest.

Columns and labels:
[1] = NCI Yeast Anticancer Drug Screen. Data for the rad50 strain (AID 155);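 also: 0% = growth of vehicle-only cultures of the same strain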; conditions: S. cerevisiae rad50 strain growth inhibition; at 50.0 µM; active compounds read high
Summary of the method: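 Genetically altered yeast (DNA repair pathway); compound treatment; growth inhibition vs vehicle ctrl.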

[2] = NCI Yeast Anticancer Drug Screen. Data for the mec2-1 strain (AID 157); conditions: S. cerevisiae mec2-1 strain, at 50.0 µM, active compounds read high
Summary of the method: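 mec2-1 yeast strain, carrying an alteration in DNA damage repair or cell cycle control, was exposed to compounds; growth inhibition was measured relative to vehicle-treated controls.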

[3] = NCI Yeast Anticancer Drug Screen. Data for the sgs1 mgt1 strain (AID 161);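 also: 0% = growth of cultures given vehicle only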; conditions: S. cerevisiae sgs1 mgt1 strain, at 50.0 µM, active compounds read high
Summary of the method: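 Percent growth inhibition was derived by comparing compound-exposed mutant yeast with vehicle-exposed cultures. The strain carries alterations in DNA damage repair.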

[4] = NCI Yeast Anticancer Drug Screen. Data for the cln2 rad14 strain (AID 165);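 also: 0% = growth equal to vehicle treated cultures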; conditions: S. cerevisiae cln2 rad14 strain, at 50.0 µM, active compounds read high
Summary of the method: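 Yeast carrying cln2 and rad14 alterations (cell cycle control and DNA damage repair) were exposed to compounds. Growth inhibition was measured against vehicle-treated controls.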

[5] = NCI Yeast Anticancer Drug Screen. Data for the bub3 strain (AID 167); conditions: S. cerevisiae bub3 mutant strain, at 50.0 µM, active compounds read high
Summary of the method: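 Yeast carrying a defined mutation is treated with each compound, and growth is compared with that of vehicle-exposed cells to give inhibition.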

[6] = NCI Yeast Anticancer Drug Screen. Data for the mlh1 rad18 strain (AID 175); conditions: S. cerevisiae mlh1 rad18 strain growth inhibition; at 50.0 µM; active compounds read high
Summary of the method: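 Growth inhibition of the yeast strain was measured after compound exposure and expressed relative to vehicle-treated controls. The strain carries defined defects in DNA damage repair.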

Measured: growth inhibition

c1ccc2nc(-c3ccc4ccccc4n3)ccc2c1
inactive: [1] -5.95% | [2] -7.45% | [3] -3.4% | [4] -49.4% | [5] -13.7% | [6] -12.2%

C/C(CCl)=N\NC1=NC2(CCCCC2)P(=O)(NNc2ncccn2)S1 (centres undefined)
inactive: [1] 3.7% | [2] 12% | [3] 19.9% | [4] -0.5% | [5] 6.3% | [6] 15.2%

CN(C)CCNc1nc2c(no[n+]2[O-])c2ccccc12
inactive: [1] -28.9% | [2] -24.8% | [3] -14.3% | [4] -12.8% | [5] 3.35% | [6] -19.9%

CCOC(=O)/C(=C\c1ccc(Cl)cc1)[Se]c1ccccc1
inactive: [1] 56.9% | [2] 5.7% | [3] 28.9% | [4] 20.6% | [5] 11.3% | [6] 43%
